Bioassay records from PubChem.
Hits are enriched below; roughly 11% of the tested compounds scored in any of these assays.
IMPase inh = qHTS Assay for Identifying the Cell-Membrane Permeable IMPase Inhibitors | Inositol monophosphatase 1 (Rattus norvegicus), P97697 | CHO-M1 cells, IP1 accumulation, HTRF TR-FRET ratio | inhibition (IP1 accumulation), % at 46.1 µM | 120,000 tested, under 10 active | AID 901, 2007; active = well fitted curve in the direction sought with a large enough effect in the signal ratio, not every such curve was filed as active; inconclusive = small, poorly fitted or top-dose-only effect, or a change in a side signal; inactive = no such curve, though single readings can be large or run the other way; the % refers to the signal ratio;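 also: cells stimulated with carbachol in lithium chloride buffer; plate controls were DMSO basal wells for no effect and reference inhibitor wells for full effect; higher means more IMPase inhibition seen as more IP1 and lower FRET ratio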
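CHO-M1 cells (CHO stably expressing M1 receptor), compound up to 46 uM final, stimulated with carbachol (50 uM as added) in buffer with 50mM LiCl, pH 7.4, 30 min at 37C. Cytosolic IP1 read by TR-FRET; AC50 from Hill fits.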
ALOX12 inhib = qHTS Assay for Inhibitors of 12-hLO (12-human lipoxygenase) | Polyunsaturated fatty acid lipoxygenase ALOX12 (Homo sapiens), P18054 | purified 12-hLO, xylenol orange hydroperoxide absorbance | Potency, µM (top dose mostly 57.1 µM), for the others: at the top dose activity change, negative = inhibition, actives largely listed as inhibitors | hit rate 0.12% among 150,000; also: potency is read from the fitted curve at half-maximal effect; nearly all actives have a fitted effect of over 55% in size
Target sequence (P18054 whole entry, looked up): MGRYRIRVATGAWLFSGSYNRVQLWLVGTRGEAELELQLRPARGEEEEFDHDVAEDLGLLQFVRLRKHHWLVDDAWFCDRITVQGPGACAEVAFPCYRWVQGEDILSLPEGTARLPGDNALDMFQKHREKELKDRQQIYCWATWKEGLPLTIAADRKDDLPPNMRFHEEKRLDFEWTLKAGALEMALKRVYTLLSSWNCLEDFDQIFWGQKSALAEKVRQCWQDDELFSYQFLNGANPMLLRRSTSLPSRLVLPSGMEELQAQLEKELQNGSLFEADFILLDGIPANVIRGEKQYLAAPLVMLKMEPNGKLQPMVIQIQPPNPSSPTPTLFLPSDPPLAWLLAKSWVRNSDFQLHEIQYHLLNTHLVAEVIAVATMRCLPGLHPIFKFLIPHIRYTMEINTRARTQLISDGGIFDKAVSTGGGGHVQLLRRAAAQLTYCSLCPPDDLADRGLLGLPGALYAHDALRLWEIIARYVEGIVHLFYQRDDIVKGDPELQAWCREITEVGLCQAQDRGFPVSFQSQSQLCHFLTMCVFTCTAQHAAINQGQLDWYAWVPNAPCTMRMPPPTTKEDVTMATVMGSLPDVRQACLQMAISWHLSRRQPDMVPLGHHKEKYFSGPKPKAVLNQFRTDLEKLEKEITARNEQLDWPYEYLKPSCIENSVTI
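Lipoxygenase turnover measured by absorbance at 573 and 405 nm after Fe-XO development. Human 12hLO 150 nM, arachidonate 40 uM, pH 7.0 Hepes buffer with detergent; 15 min compound preincubation, 30 min reaction.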
HPGD inh = qHTS Assay for Inhibitors of HPGD (15-Hydroxyprostaglandin Dehydrogenase). AID 894, 2007. Potency, µM, inactives show top-dose activity change, negative = inhibition, usual class: inhibitors. purified HPGD, NADH fluorescence kinetic, PGE2 substrate. hit rate 4.3% among 150,000; active = well fitted inhibition curve with a large enough effect, not every such curve was filed as active; inconclusive = small, poorly fitted or top-dose-only effect, or another doubt; inactive = no such curve, though single readings can be large or run the other way; also: potency is read from the fitted curve at half-maximal effect
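20 nM HPGD preincubated 15 min at room temperature with compound in 50 mM Tris-HCl pH 8, 0.01% Tween 20. Started with 1 mM NAD+ and 30 uM prostaglandin E2; NADH fluorescence (360/450 nm) read 5 times over 30-s intervals, last minus first.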
PNC inhibitor = High Content Assay for Compounds that inhibit the Assembly of the Perinucleolar Compartment; hit rate 3.1% among 140,000; PC3M PTB-GFP, PNC prevalence imaging, 16 h; hits give low values; AID 2417, 2010; activity change (PNC), negative = inhibition, % at 10 µM;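 active = readout at or below -70, meaning at least 70% loss of cells showing the perinucleolar compartment, a nuclear body marking cancer cells; inconclusive = readout between -30 and a set limit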;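 also: plate controls were DMSO wells for no effect and camptothecin positive control wells for full effect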
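Read-out is percentage of cells bearing a perinucleolar compartment, from automated 20x imaging of fixed, Hoechst-stained PC3M PTB-GFP cells. Cells were seeded 4 h, then exposed 16 h to compound (23 nl of library stock) in duplicate plates.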
IMPase Li inh = qHTS Assay for Identifying the Cell-Membrane Permeable IMPase Inhibitors: Potentiation with Lithium; CHO-M1 cells, IP1 TR-FRET (IP-One), carbachol + lithium; Potency, µM (top dose mostly 59.4 µM), for inactives: at the top dose activity, negative = IMPase inhibition, usual class: inhibitors; hit rate 0.35% among 210,000; AID 1457, 2008;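 also: IP1 builds up when IMPase is blocked and the TR-FRET signal falls; potency is read from the fitted curve at half-maximal effect; plate controls were basal vehicle for no effect and high inhibitor control for full effect; nearly all actives have a fitted effect of over 50% in size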
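Concentration–response in CHO-M1 cells, lithium-potentiated; 30 min at 37C. IP1 detected by competitive TR-FRET after 10 min lysis at RT. Hill-fitted AC50.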
ALDH1A1 block = qHTS Assay for Inhibitors of Aldehyde Dehydrogenase 1 (ALDH1A1). Purified ALDH1A1, NADH fluorescence, propionaldehyde substrate. Potency, µM (highest dose often 75.3 µM), for inactives: at the top dose activity, negative = inhibition, hits mostly inhibitors. hit rate 7.3% among 220,000. AID 1030, 2008; active = well fitted inhibition curve with a large enough effect, not every such curve was filed as active; inconclusive = small, poorly fitted or top-dose-only effect, or another doubt; inactive = no such curve, though single readings can be large or run the other way;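 also: potency is read from the fitted curve at half-maximal effect; plate controls were no enzyme wells and a reference inhibitor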
* hit, by the source's call; [ ] = another dose, or the depositor's remark. Unless noted, calls follow the shape of the dose curve; as a rule, active = well fitted curve in the direction sought with a large enough effect; inconclusive = small, poorly fitted or top-dose-only effect, or another doubt; inactive = no such curve, though single readings can be large; an effect the other way counts as inactive or inconclusive. Unless noted, % is scaled to controls: 0 for no effect and ±100 for the full control effect.

Results for Cc1noc(C)c1-c1nc(N2CCN(C)CC2)c2ccccc2n1 ?
IMPase Li inh: 0.6%; ALDH1A1 block: 9.0%

How did O=C1CC(SCc2nc3ccccc3[nH]2)C(=O)N1c1ccc(Cl)cc1 (centres undefined) do in these assays?
IMPase inh: -0.2; ALOX12 inhib: -19.7%; HPGD inh: -10.2%; PNC inhibitor: inconclusive; IMPase Li inh: 9.2%[38.3 µM]; ALDH1A1 block: 25.1µM*

Results for O=C(NCCC(c1ccccc1)c1ccccc1)c1ccc(Br)o1 ?
IMPase inh: 5.9; ALOX12 inhib: -4.9%; HPGD inh: 14.1µM*; PNC inhibitor: 47.9; IMPase Li inh: 35.2%[38.3 µM]; ALDH1A1 block: inconclusive

What do the screens show for `COC(=O)c1sc2nc(C)cc(-c3ccccc3)c2c1N`?
IMPase inh: 4.1; ALOX12 inhib: 2.0%; HPGD inh: -17.4%; PNC inhibitor: inconclusive; IMPase Li inh: -2.2%; ALDH1A1 block: inconclusive

What do the screens show for `O=C(CCl)NC(Cc1ccccc1)c1ccccc1` (centres undefined)?
IMPase Li inh: -1.5%; ALDH1A1 block: 1.41µM*

Results for CC(=O)Nc1ccc(Nc2c(CCC(C)C)c(C)c(C#N)c3nc4ccccc4n23)cc1 ?
IMPase inh: 1.9

What do the screens show for `CCC(=O)N(Cc1cc(=O)[nH]c2ccccc12)c1cccc(C)c1`?
IMPase inh: 11.6; ALOX12 inhib: -18.9%; HPGD inh: inconclusive; PNC inhibitor: 2.0; IMPase Li inh: -14.9%[38.3 µM]; ALDH1A1 block: 39.8µM*

Results for O=C(N/N=C/c1ccccc1Cl)c1[nH]c2ccc(Br)cc2c1-c1ccccc1 ?
IMPase inh: 1.1; ALOX12 inhib: -1.3%; HPGD inh: -25.2%; PNC inhibitor: inconclusive; IMPase Li inh: 1.8%; ALDH1A1 block: inconclusive

What do the screens show for `COc1ccc(NC(=O)C2CCCO2)cc1` (centres undefined)?
IMPase inh: 14.9; ALOX12 inhib: -2.0%; HPGD inh: 25.1µM*; PNC inhibitor: inconclusive; IMPase Li inh: 1.8%; ALDH1A1 block: 5.5%

How did Cc1ccc(N2C(=O)CC(N(O)C3CC(=O)N(c4ccc(C)cc4)C3=O)C2=O)cc1 (centres undefined) do in these assays?
IMPase inh: -1.2; ALOX12 inhib: inconclusive; HPGD inh: 31.6µM*; PNC inhibitor: -0.5; IMPase Li inh: -7.6%[38.3 µM]; ALDH1A1 block: 2.82µM*

What do the screens show for `O=C(CCSc1nnc2scc(-c3ccccc3)n12)NCc1ccc2c(c1)OCO2`?
IMPase inh: -10.6; ALOX12 inhib: -7.5%; HPGD inh: inconclusive; PNC inhibitor: 36.7; IMPase Li inh: 36.0%[38.3 µM]; ALDH1A1 block: -5.4%

What do the screens show for `CC(/C=N/NC(=O)CSc1nc2ccccc2n1C)=C\c1ccco1`?
ALOX12 inhib: -3.9%; HPGD inh: -11.3%; PNC inhibitor: -17.6; IMPase Li inh: 13.2%; ALDH1A1 block: 12.6µM*

Results for O=C(c1ccc(Cc2nc3ccccc3[nH]2)cc1)N1CCOCC1 ?
ALOX12 inhib: -2.1%; HPGD inh: -7.2%; ALDH1A1 block: -4.9%

Results for COc1ccccc1NC(=O)C1=C(C)Nc2nc(-c3ccco3)nn2C1c1cccc(C)c1 (centres undefined) ?
IMPase inh: 7.9

Results for CC(Oc1ccc(Cl)cc1Cl)C(=O)Nn1cnnc1 (centres undefined) ?
IMPase inh: -3.2; ALOX12 inhib: 3.6%; HPGD inh: 4.4%; PNC inhibitor: -118.9*; IMPase Li inh: -3.1%; ALDH1A1 block: 4.8%

What do the screens show for `COc1ccc(CC(=O)Nc2ccc(N3CCOCC3)cc2)cc1OC`?
ALDH1A1 block: -0.1%

Results for C=C(C)C(N)=O ?
ALOX12 inhib: -1.7%; HPGD inh: -7.7%; IMPase Li inh: 10.1%; ALDH1A1 block: 10.3%

Results for COc1cc([C@H]2[C@@H]3CCCC[C@]3(O)CCN2CC(=O)Nc2ccc(C)cc2)ccc1O ?
IMPase inh: 11.0; ALOX12 inhib: -11.5%; HPGD inh: 4.9%; PNC inhibitor: -100.0*; IMPase Li inh: -1.4%[38.3 µM]; ALDH1A1 block: 0.1%

Results for O=C1C2ON(c3ccccc3)C(c3ccccc3F)C2C(=O)N1c1ccccc1 (centres undefined) ?
IMPase inh: -2.9; ALOX12 inhib: -1.0%; HPGD inh: -13.5%; PNC inhibitor: -6.4; IMPase Li inh: -4.2%[38.3 µM]; ALDH1A1 block: -8.7%

What do the screens show for `O=C(c1ccc2c(c1)OCO2)C1CCCN(Cc2ccc3nsnc3c2)C1` (centres undefined)?
IMPase Li inh: 25.2%; ALDH1A1 block: inconclusive

What do the screens show for `Cc1ccc(C(=O)CN(Cc2ccccc2)C2=NCCS2)cc1`?
IMPase inh: 1.2; ALOX12 inhib: -2.1%; HPGD inh: -1.0%; PNC inhibitor: inconclusive; IMPase Li inh: 9.6%; ALDH1A1 block: 20µM*

What do the screens show for `CC1CCN(c2nc3c(c(=O)n(C)c(=O)n3C)n2CCSc2nc3ccccc3o2)CC1`?
IMPase inh: -1.4; ALOX12 inhib: -1.4%; HPGD inh: -1.4%; PNC inhibitor: inconclusive; IMPase Li inh: 16.8%[38.3 µM]; ALDH1A1 block: 20.1%

How did CCCCN1C(=O)C(O)(c2c(C)[nH]c3ccccc23)c2ccccc21 (centres undefined) do in these assays?
IMPase inh: 5.1

What do the screens show for `Cc1nc(NC2CCCCC2)c2nc(-c3ccccc3)n(CCCN3CCOCC3)c2n1`?
ALOX12 inhib: 2.2%; HPGD inh: inconclusive; IMPase Li inh: -5.3%; ALDH1A1 block: inconclusive

Results for OCCNc1nc(-c2cccnc2)nc2ccccc12 ?
IMPase inh: 3.8; ALOX12 inhib: -4.9%; HPGD inh: inconclusive; PNC inhibitor: inconclusive; IMPase Li inh: 16.0%[38.3 µM]; ALDH1A1 block: 25.1µM*

What do the screens show for `Nc1nc(NCc2ccco2)nc(N2CCCCCC2)c1[N+](=O)[O-]`?
ALOX12 inhib: -1.2%; HPGD inh: -9.8%; PNC inhibitor: -11.1; IMPase Li inh: 10.2%; ALDH1A1 block: 1.58µM*

What do the screens show for `Cn1c(=O)[nH]c(=O)c2c1nc(N1CCCCCC1)n2Cc1cccc2ccccc12`?
IMPase inh: 8.0; ALOX12 inhib: 5.9%; HPGD inh: -18.5%; PNC inhibitor: -20.1; IMPase Li inh: 8.3%[38.3 µM]; ALDH1A1 block: inconclusive

How did Cc1ccccc1Nc1c(-c2ccc(Cl)s2)nc2cccc(C)n12 do in these assays?
IMPase inh: 9.0

How did Cc1ccc(C)c2[nH]c(=O)c(C(c3nnnn3C(C)(C)C)N3CC=C(c4ccc(F)cc4)CC3)cc12 (centres undefined) do in these assays?
ALOX12 inhib: -3.2%; HPGD inh: -21.9%; PNC inhibitor: inconclusive; IMPase Li inh: -3.0%; ALDH1A1 block: inconclusive

What do the screens show for `Cc1ccc(NC(=O)CSc2nn(-c3ccc(Cl)cc3)c(=S)s2)cc1S(=O)(=O)N(C)C`?
ALOX12 inhib: -6.5%; HPGD inh: inconclusive; PNC inhibitor: 26.3; IMPase Li inh: 5.6%; ALDH1A1 block: 14.1µM*
